# Screening data deposited in PubChem BioAssay by National Center for Advancing Translational Sciences (NCATS).
# Sampled rows, rich in hits. Any-hit rate of the full collection: about 11%.
# NPR1 antag: Natriuretic polypeptide receptor (hNpr1) antagonism - Primary qHTS. Atrial natriuretic peptide receptor 1 (Homo sapiens), P16066. 76,000 tested, 1.6% active. Potency, µM (titrated, usually from 46.3 µM), for the others: at the highest dose activity change, negative = inhibition, most hits filed as inhibitors. AID 1347048, 2019. HEK293 hNpr1 GloSensor cGMP, ANP-stimulated luminescence; calls by dose curve; further: nearly all actives have a fitted effect of over 60% in size
#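 Compound pre-incubated 30 min at room temperature on GloSensor-loaded HEK293 cells stably carrying hNpr1 and the pGS-40F cGMP biosensor. Stimulation uses hNppA at 0.1 nM final; luminescence is taken at baseline and 20 min post-agonist.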
# HEK293 tox: Cytotoxic Profiling in HEK 293 Cell Line of Diverse Libraries Using Quantitative High-Throughput Screening. HEK 293 viability, ATP luminescence (CellTiter-Glo), 48-72 h. Potency, µM (titrated, usually from 115 µM), inactives show top-dose activity change, negative = cytotoxicity, usual class: inhibitors. 94,000 tested, 6.6% active. AID 1345083, 2018; further: nearly all actives have a fitted effect of over 60% in size
#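 HEK 293 cells seeded at 250 cells/well were exposed to compound for 48 or 72 hr at 37 degree Celsius. Viability taken as ATP content by CellTiter-Glo luminescence.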
# FLuc inh: Firefly luciferase inhibition profiling of diverse chemical library using quantitative high-throughput screening; Luciferin 4-monooxygenase (Photinus pyralis), P08659; purified P. pyralis luciferase, luminescence, biochemical; Potency, µM (doses to about 115 µM), usual class: inhibitors; 76,000 tested, 2.5% active; AID 1347043, 2019; further: nearly all actives have a fitted effect of over 65% in size
# Target sequence (P08659 whole entry, looked up): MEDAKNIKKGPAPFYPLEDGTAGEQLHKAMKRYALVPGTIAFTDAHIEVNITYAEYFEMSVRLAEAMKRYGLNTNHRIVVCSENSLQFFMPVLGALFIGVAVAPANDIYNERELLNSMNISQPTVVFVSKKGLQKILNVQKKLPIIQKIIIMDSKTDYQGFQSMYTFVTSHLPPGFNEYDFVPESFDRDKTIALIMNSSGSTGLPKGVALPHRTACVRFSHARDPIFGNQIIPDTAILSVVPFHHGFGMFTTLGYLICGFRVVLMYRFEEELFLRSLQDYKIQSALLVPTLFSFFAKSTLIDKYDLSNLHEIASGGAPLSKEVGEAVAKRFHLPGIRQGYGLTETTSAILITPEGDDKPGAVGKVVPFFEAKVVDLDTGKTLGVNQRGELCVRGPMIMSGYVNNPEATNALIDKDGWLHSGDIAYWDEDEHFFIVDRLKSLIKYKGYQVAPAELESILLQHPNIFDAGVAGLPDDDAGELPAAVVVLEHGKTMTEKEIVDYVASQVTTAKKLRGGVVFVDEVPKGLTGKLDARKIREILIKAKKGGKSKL
#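 Luminescence read by CCD imaging after purified firefly luciferase (10nM final) was added to substrate buffer holding 10uM D-luciferin and 10uM ATP, pH 7.5, pre-dosed with compound.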
# NIH3T3 tox: Cytotoxic Profiling in NIH 3T3 Cell Line of Diverse Libraries Using Quantitative High-Throughput Screening; NIH 3T3 viability, CellTiter-Glo ATP luminescence, 48-72 h; Potency, µM (series often up to 96.7 µM), for inactives: at the highest dose activity change, negative = cytotoxicity, most hits filed as inhibitors; 94,000 tested, 4.3% active; further: nearly all actives have a fitted effect of over 55% in size
#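 Cells were seeded at 400 per well, treated with pin-transferred compound, and kept 48 or 72 hr at 37 °C before CellTiter-Glo addition and luminescence imaging of cellular ATP.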
# Numbers without * were called inactive; i = inactive; ? = inconclusive; nt = no result given; [ ] = another dose, or the depositor's remark. Unless noted, the call rests on the fitted dose curve; in most records, active means well fitted curve in the direction sought with a large enough effect; inconclusive means small, poorly fitted or top-dose-only effect, or another doubt; inactive means no such curve, though single readings can be large; an effect the other way counts as inactive or inconclusive. On the % scale 0 is the no-effect control and ±100 the full control effect; potency means the concentration at half of the fitted maximal effect.
SMILES,NPR1 antag,HEK293 tox,FLuc inh,NIH3T3 tox
COCC(=O)NCCNC(=O)c1ccc(-c2cccc(OC)c2)cc1,nt,?,nt,-35%[138 µM]
COc1ccc(-n2nc3n(c2=O)CCN(C(=O)c2ccc(C(F)(F)F)cc2)C3)cc1,nt,-2%,nt,32µM*
CCCNC(=O)C1CCc2sc(C(=O)N(C)C)cc2C1 (stereo not drawn),-3%,0%,i,-3%
CC(O)c1cc2n(n1)CCN(C(=O)CCc1nc3ccc(F)cc3[nH]1)C2 (stereo not drawn),4%,-9%,i,-6%
COc1ccccc1CCn1cnc(-c2ccccc2)c1-c1cn(C)nc1C,-5%,79µM*,i,?
CC1(c2ccccc2)N(Cc2ccccc2F)C(=O)OC12CCN(c1cccnc1)CC2 (stereo not drawn),-16%[70.6 µM],89µM*,i,89µM*
Cc1ccc(Nc2ccnc(N3CCCN(C(=O)C4CCCC4)C3)n2)cc1,nt,13µM*,nt,?
COc1cccc(C(O)c2nc(C(=O)NCc3ccccc3)c(C)o2)c1 (stereo not drawn),4%[70.6 µM],?,i,-27%[138 µM]
CN(C)c1cccc(C(=O)NC2CCN(c3cc(-c4ccc(F)cc4)[nH]n3)CC2)c1,?,?,35µM*,?
CC1=C[C@@H](CN2CCC(O)CC2)[C@H](C(C)C)C[C@H]1Cc1nnc(-c2ccc(N(C)C)cc2)o1,5%,?,i,40µM*
COc1ccc(CN2CCNc3cnc(Nc4ccccc4)cc3C2)cc1O,0%[70.6 µM],?,i,?
CC1CCN(C(=O)c2cc3n(n2)CC(c2ccc(Cl)cc2)OC3)CC1 (stereo not drawn),?,?,i,40µM*
COc1ccc(C(=O)N2CCCCC2CCn2cc(-c3ccccc3)nn2)cc1 (stereo not drawn),nt,?,nt,-29%
CCN(C)C(=O)C(C)N1CCc2onc(-c3ccc(-c4ccccc4)cc3)c2C1 (stereo not drawn),?,?,20µM*,?
CCNc1cc(N2CCC(CCC(=O)NCCN3CCCCCC3)CC2)ncn1,1%,-20%,i,-18%
COc1ccc(C(=O)Nc2ccc(-c3nnc4n3CCCC4)cc2)cc1,-8%,5%,i,-26%
COCC(=O)N1CCc2nc(-c3ccc(Cl)cc3)nc(-c3ccccc3)c2C1,1%,?,i,?
O=C(NCCCN1CCCC1=O)c1ccc(-c2ncc3cnc(-c4ccccc4)cn23)cc1,-2%,-30%,i,?
COc1ccc(Cl)cc1-c1ccc2c(c1)C(=O)N1CCN(C(=O)c3ccc(N(C)C)cc3)C[C@@H]1C(=O)N2,-9%,?,i,?
CC(=O)N1CCC(C(=O)N2CCCC(c3nc4ccncc4[nH]3)C2)CC1 (stereo not drawn),nt,-8%,nt,-17%
CCc1cccc2c(C(CC(=O)N3CCCC3)c3cccc([N+](=O)[O-])c3)c[nH]c12 (stereo not drawn),-13%,?,i,28µM*
COc1ccc(C2Cn3nnc(C(=O)N4CCC(C(=O)NCCC5=CCCCC5)CC4)c3CO2)cc1 (stereo not drawn),3%,4%,i,i
CC(C)NC(=O)N1CC(Oc2cccc(-c3nc(-c4ccccc4)no3)c2)C1,-7%,?,i,?
CN(C)c1ncc2c(n1)C(C)(C(=O)Nc1ccncc1)CCC2 (stereo not drawn),-2%[70.6 µM],?,i,10µM*
O=C1c2cc(N3CCOCC3)nc(-c3cccc(CO)c3)c2CN1Cc1ccccc1,-1%[70.6 µM],79µM*,i,-80%[138 µM]
SMILES,NPR1 antag,HEK293 tox,FLuc inh,NIH3T3 tox
O=C(NCc1cccc(Cl)c1)c1cn2cc(-c3ccc(C(F)(F)F)cc3)sc2n1,nt,45µM*,nt,22µM*
CN(Cc1ccc(Oc2ncccn2)cc1)CC1CCN(CCc2ccc(F)cc2)CC1,6%,?,i,50µM*
OCc1ccc(-c2ccc3nnc(-c4ccccn4)n3n2)cc1,0%[70.6 µM],i,i,89µM*
O=C(NCC(F)(F)F)c1cc(-c2cc(Cl)cc(Cl)c2)c2cccn2n1,nt,40µM*,nt,?
COCCc1noc([C@@H]2CN(CC3CCCCC3)C[C@H]2CO)n1,3%,-1%,i,-22%
CNC(=O)c1cc(C2CC2)nc2c1c(C1CCN(C(=O)c3ccccc3F)C1)nn2C (stereo not drawn),nt,-25%,nt,-15%
Cc1cccc(CN2CCC3(CC2)COCCN3C(=O)OCc2ccccc2)c1,-8%[70.6 µM],40µM*,i,40µM*
COCCOC1CCOC2(CCN(C(=O)c3sccc3C)CC2)C1 (stereo not drawn),5%,-5%,i,i
COc1ccc(C(=O)N2CCOCC3(CN(Cc4ccccc4)C3)C2)c(OC)n1,3%[70.6 µM],45µM*,i,32µM*
CC(C)Oc1ccc(CN2CCC(CO)(CN3CCCC3)CC2)cc1Cl,-3%,25µM*,i,32µM*
Cn1c(CN2C[C@H](O)C[C@H]2c2nc(-c3ccc(OC(F)(F)F)cc3)no2)nc2ccccc21,-7%,?,40µM*,-27%
O=C(CN1C(=O)COc2ccc(C(=O)COc3ccc(Cl)cc3F)cc21)NC1CCCCC1,3%,28µM*,i,?
CCOc1ccc(C(=O)NC2CCN(c3cc(-c4ccc(F)cc4)[nH]n3)CC2)cc1OCC,3%,40µM*,i,?
O=C(NC1CCCC1)N1CCN(c2nccc(Nc3ccccc3Cl)n2)CC1,nt,40µM*,nt,?
CCN1CCC2(CCC1=O)CN(Cc1ccc(C)c3ccccc13)CCN2C (stereo not drawn),5%,79µM*,i,-11%
CCOC(=O)C1(Cc2ccc(F)cc2F)CCCN(S(=O)(=O)c2c(C)noc2C)C1 (stereo not drawn),5%,40µM*,i,?
O=C1c2cnc(-c3cccc(O)c3)nc2OCCN1Cc1ccc(F)cc1F,-18%[70.6 µM],?,i,?
O=C(C[C@@H]1CCNC[C@@H]1Cc1cc(CSc2ccccc2)on1)Nc1ccccc1,-15%[70.6 µM],45µM*,i,71µM*
COc1ccc(-c2cc(N3CCCC(NC(=O)c4ccc(OC)c(F)c4)C3)n[nH]2)cc1 (stereo not drawn),-13%,40µM*,?,?
Clc1ccc(CNC2(Cc3cc(COc4ccccc4)on3)COC2)cc1,-21%[70.6 µM],79µM*,i,?
O=C(c1cccnc1)N1CCOC[C@H](Oc2ccc(C(F)(F)F)cn2)C1,2%[70.6 µM],-23%[172 µM],i,-22%[138 µM]
Cc1ccc(C(=O)N2CCc3nc(C4CC4)nc(-c4ccc(Cl)cc4)c3CC2)cc1,6%,-13%,i,-18%
